Source: PubChem BioAssay (Tox21)
Records with an inconclusive call do not appear. Calls of active or inactive are those of the source. Unless noted, the call rests on the fitted dose curve.

Columns and labels:
[1] = qHTS assay to identify small molecule agonists of the vitamin D receptor (VDR) signaling pathway - cell viability counter screen (AID 743224; active means well fitted cell-killing curve with a large enough effect in the repeat runs; further: series mostly up to about 63 µM; on the % scale 0 is the no-effect control and ±100 the full control effect; nearly all actives have a fitted effect of over 50% in size)
Summary of the method: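 VDR-bla cells were preincubated 4 h at 37C/5% CO2, then exposed to compounds for 16 h. After the 2 h room-temperature bla FRET read, CellTiter-Glo was added to the same wells and luminescence read after 30 min.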

[2] = qHTS assay to identify small molecule antagonists of the vitamin D receptor (VDR) signaling pathway - cell viability counter screen (AID 743225; active means well fitted cell-killing curve with a large enough effect in the repeat runs; further: on the % scale 0 is the no-effect control and ±100 the full control effect; nearly all actives have a fitted effect of over 50% in size)
Summary of the method: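 Parallel cytotoxicity test: VDR-UAS-bla HEK 293T, 3 nM (final) 1-alpha,25-dihydroxyvitamin D3 with test compound, 16 h, 37C. Endpoint is CellTiter-Glo luminescence in the same wells.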

[3] = qHTS assay to identify small molecule agonists of the NFkB signaling pathway (AID 1159509; active means well fitted curve in the direction sought with a large enough effect in the signal ratio in the repeat runs, not every such curve was filed as active; the % refers to the signal ratio; further: series mostly up to about 61 µM; on the % scale 0 is the no-effect control and ±100 the full control effect)
Summary of the method: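 After overnight attachment, reporter cells received test compounds, DMSO or positive controls and were incubated 5 hr at 37 C. FRET substrate was then added for 1.5 hr at room temperature before dual-emission fluorescence reading.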

[4] = qHTS assay to identify small molecule agonists of the NFkB signaling pathway - cell viability counter screen (AID 1159515); further: series mostly up to about 61 µM; on the % scale 0 is the no-effect control and ±100 the full control effect; nearly all actives have a fitted effect of over 55% in size
Summary of the method: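 NFkB-bla ME-180 cells, 2,000/well, were plated overnight at 37 C, 5% CO2, then exposed to compounds in DMSO for 5 hr. After the bla FRET read, CellTiter-Glo was added to the same wells; luminescence was read after 30 min at room temperature.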

[5] = qHTS assay to identify small molecule agonists of the endoplasmic reticulum stress response signaling pathway (AID 1159516; active means well fitted activation curve with a large enough effect in the signal ratio in the repeat runs, not every such curve was filed as active; the % refers to the signal ratio; further: on the % scale 0 is the no-effect control and ±100 the full control effect)
Summary of the method: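 CellSensor ESRE-bla HeLa cells, carrying a beta-lactamase reporter driven by the ER stress response element, were plated overnight and exposed to compounds for 5 hr at 37 C. Reporter activity was read as FRET substrate fluorescence after 2 hr at room temperature.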

[6] = qHTS assay to identify small molecule agonists of the endoplasmic reticulum stress response signaling pathway - cell viability counter screen (AID 1159517); further: series mostly up to about 61 µM; on the % scale 0 is the no-effect control and ±100 the full control effect; nearly all actives have a fitted effect of over 50% in size
Summary of the method: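 Cells, HeLa ESRE-bla; density, 1,500/well; dosing, 5 hr at 37 C, 5% CO2; readout, CellTiter-Glo luminescence after 30 min RT.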

[7] = qHTS assay to identify small molecule antagonists of the retinoid-related orphan receptor gamma (ROR-gamma) signaling pathway - cell viability counter screen (AID 1159520; active means well fitted cell-killing curve with a large enough effect in the repeat runs; further: on the % scale 0 is the no-effect control and ±100 the full control effect; nearly all actives have a fitted effect of over 50% in size)
Summary of the method: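 Cytotoxicity was read from cellular ATP (CellTiter-Glo luminescence) after 16 hr at 37 C with 1 uM doxycycline induction. The inducer was added 2 hr after compound transfer to Tet-on ROR gamma CHO cells.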

[8] = qHTS assay to identify small molecule agonists of the AP-1 signaling pathway - cell viability counter screen (AID 1159525); further: nearly all actives have a fitted effect of over 55% in size
Summary of the method: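 Luminescent ATP readout (Cell Titer Glo, 30 min RT), normalised to DMSO and tetra n-octyl ammonium bromide controls. Cells were ME-180 AP-1-bla in 0.5% dialyzed FBS Opti-MEM, with a 5 h, 37 °C compound exposure.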

[9] = qHTS assay to identify small molecule agonists of the AP-1 signaling pathway (AID 1159526); further: on the % scale 0 is the no-effect control and ±100 the full control effect

CCCNC(C)C(=O)Nc1c(C)csc1C(=O)OC (stereo not given)
inactive: Potency [1] | Potency [2] | outcome [3] | outcome [4] | outcome [5] | outcome [6] | Potency [7] | outcome [8] | Potency [9]

NNS(=O)(=O)c1ccc(Oc2ccc(S(=O)(=O)NN)cc2)cc1
inactive: Potency [1] | Potency [2] | outcome [3] | outcome [4] | outcome [5] | outcome [6] | Potency [7] | outcome [8] | Potency [9]

CCCCC1CCC(=O)O1 (stereo not given)
inactive: Potency [1] | Potency [2] | outcome [3] | outcome [4] | outcome [5] | outcome [6] | Potency [7] | outcome [8] | Potency [9]

O=S(=O)(O)C(F)(F)F
inactive: Potency [1] | Potency [2] | outcome [3] | outcome [4] | outcome [5] | outcome [6] | Potency [7] | outcome [8] | Potency [9]

OCc1ccccc1O
inactive: Potency [1] | Potency [2] | outcome [3] | outcome [4] | outcome [5] | outcome [6] | Potency [7] | outcome [8] | Potency [9]

CCN[C@H]1CN(CCCOC)S(=O)(=O)c2sc(S(N)(=O)=O)cc21
inactive: Potency [1] | Potency [2] | outcome [3] | outcome [4] | outcome [5] | outcome [6] | Potency [7] | outcome [8] | Potency [9]

COc1ccccc1N1CCN(CCCNc2cc(=O)n(C)c(=O)n2C)CC1
inactive: Potency [1] | Potency [2] | outcome [3] | outcome [4] | outcome [5] | outcome [6] | Potency [7] | outcome [8] | Potency [9]

O=C(O)c1cccc(Cl)c1Cl
inactive: Potency [1] | Potency [2] | outcome [3] | outcome [4] | outcome [5] | outcome [6] | Potency [7] | outcome [8] | Potency [9]

C=O
inactive: Potency [1] | Potency [2] | outcome [3] | outcome [4] | outcome [5] | outcome [6] | Potency [7] | outcome [8] | Potency [9]

CCCCCCC
inactive: Potency [1] | Potency [2] | outcome [3] | outcome [4] | outcome [5] | outcome [6] | Potency [7] | outcome [8] | Potency [9]

CCCCCCCCCC/C=C/C#N
inactive: Potency [1] | Potency [2] | outcome [3] | outcome [4] | outcome [5] | outcome [6] | Potency [7] | outcome [8] | Potency [9]

CCOc1ccc(NC(N)=O)cc1
inactive: Potency [1] | Potency [2] | outcome [3] | outcome [4] | outcome [5] | outcome [6] | Potency [7] | outcome [8] | Potency [9]

CC1=CC(=O)CC(C)(C)C1=O
inactive: Potency [1] | Potency [2] | outcome [3] | outcome [4] | outcome [5] | outcome [6] | Potency [7] | outcome [8] | Potency [9]

CN1CCN(c2c(F)cc3c(=O)c(C(=O)O)cn(CCF)c3c2F)CC1
inactive: Potency [1] | Potency [2] | outcome [3] | outcome [4] | outcome [5] | outcome [6] | Potency [7] | outcome [8] | Potency [9]

OCCN(CCO)CCN(CCO)CCO
inactive: Potency [1] | Potency [2] | outcome [3] | outcome [4] | outcome [5] | outcome [6] | Potency [7] | outcome [8] | Potency [9]

CCOc1ccc(OCC)c(Cl)c1
inactive: Potency [1] | Potency [2] | outcome [3] | outcome [4] | outcome [5] | outcome [6] | Potency [7] | outcome [8] | Potency [9]

OCCN1CCN(CCO)CC1
inactive: Potency [1] | Potency [2] | outcome [3] | outcome [4] | outcome [5] | outcome [6] | Potency [7] | outcome [8] | Potency [9]

COC(C)CCO (stereo not given)
inactive: Potency [1] | Potency [2] | outcome [3] | outcome [4] | outcome [5] | outcome [6] | Potency [7] | outcome [8] | Potency [9]

O=c1oc2c(O)c(O)cc3c(=O)oc4c(O)c(O)cc1c4c23
inactive: Potency [1] | Potency [2] | outcome [3] | outcome [4] | outcome [5] | outcome [6] | activity, negative = cytotoxicity [7] 0.685% [at 19 µM] | viability change, negative = cytotoxic [8] 7.4% [at 15.8 µM] | activation [9] 21.4% [at 15.8 µM]

CC(C)(CO)[C@@H](O)C(=O)NCCC(=O)O
inactive: Potency [1] | Potency [2] | outcome [3] | outcome [4] | outcome [5] | outcome [6] | Potency [7] | outcome [8] | Potency [9]

CCCCC(=O)O[C@]1(C(=O)CO)[C@H](C)C[C@H]2[C@@H]3CCC4=CC(=O)C=C[C@]4(C)[C@@]3(F)[C@@H](O)C[C@@]21C
inactive: Potency [1] | Potency [2] | outcome [3] | outcome [4] | outcome [5] | outcome [6] | Potency [7] | outcome [8] | Potency [9]

CCCC(CCC)(C(=O)OCC)C(=O)OCC
inactive: Potency [1] | Potency [2] | outcome [3] | outcome [4] | outcome [5] | outcome [6] | Potency [7] | outcome [8] | Potency [9]

FC(F)(F)c1ccccc1
inactive: Potency [1] | Potency [2] | outcome [3] | outcome [4] | outcome [5] | outcome [6] | Potency [7] | outcome [8] | Potency [9]

CCCNC(C)(C)COC(=O)c1ccccc1
inactive: Potency [1] | Potency [2] | outcome [3] | outcome [4] | outcome [5] | outcome [6] | Potency [7] | outcome [8] | Potency [9]

NC(=O)NS(=O)(=O)c1ccc(Cl)cc1
inactive: Potency [1] | Potency [2] | outcome [3] | outcome [4] | outcome [5] | outcome [6] | Potency [7] | outcome [8] | Potency [9]
